# Measured values taken from ChEMBL document CHEMBL1961873, “Compounds: GSK PKIS; Assays: Nanosyn kinase panel” (2012).
# How the values were obtained:
# [1] = biological target: Ribosomal protein S6 kinase alpha-6 (Homo sapiens) (UniProt Q9UK32); conditions: at 1 µM;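 also: each value is a mean inhibition of RSK4 from a GSK PKIS panel screen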
# [2] = biological target: T1, Serine/threonine-protein kinase Sgk1 (Homo sapiens) (UniProt O00141); conditions: at 0.1 µM
# T1 sequence (whole entry): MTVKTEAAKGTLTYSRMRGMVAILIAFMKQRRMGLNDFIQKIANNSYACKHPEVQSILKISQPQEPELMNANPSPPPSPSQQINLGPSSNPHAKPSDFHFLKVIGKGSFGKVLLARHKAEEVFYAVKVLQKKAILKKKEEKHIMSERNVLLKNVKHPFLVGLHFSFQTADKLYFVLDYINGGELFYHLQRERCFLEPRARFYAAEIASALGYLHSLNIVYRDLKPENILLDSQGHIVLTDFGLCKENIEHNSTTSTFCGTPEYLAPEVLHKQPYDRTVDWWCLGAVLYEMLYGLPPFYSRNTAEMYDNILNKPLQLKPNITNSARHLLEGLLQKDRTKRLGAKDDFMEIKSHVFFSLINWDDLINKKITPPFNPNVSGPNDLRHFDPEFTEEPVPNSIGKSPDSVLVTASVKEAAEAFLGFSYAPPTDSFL
# [3] = biological target: T1, Serine/threonine-protein kinase Sgk1 (Homo sapiens); conditions: at 1 µM
# [4] = biological target: T2, Serine/threonine-protein kinase Sgk2 (Homo sapiens) (UniProt Q9HBY8); conditions: at 0.1 µM
# T2 sequence (whole entry): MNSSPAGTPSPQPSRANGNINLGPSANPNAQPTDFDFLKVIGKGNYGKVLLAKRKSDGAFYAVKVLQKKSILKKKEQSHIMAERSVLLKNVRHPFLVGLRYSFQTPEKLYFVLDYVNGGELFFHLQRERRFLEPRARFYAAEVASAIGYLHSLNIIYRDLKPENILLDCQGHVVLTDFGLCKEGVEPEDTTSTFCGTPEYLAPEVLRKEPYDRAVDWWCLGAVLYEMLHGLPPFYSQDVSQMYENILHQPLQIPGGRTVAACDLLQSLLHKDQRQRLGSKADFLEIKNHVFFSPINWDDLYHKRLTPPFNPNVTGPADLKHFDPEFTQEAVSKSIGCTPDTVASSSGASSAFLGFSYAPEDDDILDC
# [5] = biological target: T2, Serine/threonine-protein kinase Sgk2 (Homo sapiens); conditions: at 1 µM
# [6] = biological target: T3, Serine/threonine-protein kinase Sgk3 (Homo sapiens) (UniProt Q96BR1); conditions: at 0.1 µM
# T3 sequence (whole entry): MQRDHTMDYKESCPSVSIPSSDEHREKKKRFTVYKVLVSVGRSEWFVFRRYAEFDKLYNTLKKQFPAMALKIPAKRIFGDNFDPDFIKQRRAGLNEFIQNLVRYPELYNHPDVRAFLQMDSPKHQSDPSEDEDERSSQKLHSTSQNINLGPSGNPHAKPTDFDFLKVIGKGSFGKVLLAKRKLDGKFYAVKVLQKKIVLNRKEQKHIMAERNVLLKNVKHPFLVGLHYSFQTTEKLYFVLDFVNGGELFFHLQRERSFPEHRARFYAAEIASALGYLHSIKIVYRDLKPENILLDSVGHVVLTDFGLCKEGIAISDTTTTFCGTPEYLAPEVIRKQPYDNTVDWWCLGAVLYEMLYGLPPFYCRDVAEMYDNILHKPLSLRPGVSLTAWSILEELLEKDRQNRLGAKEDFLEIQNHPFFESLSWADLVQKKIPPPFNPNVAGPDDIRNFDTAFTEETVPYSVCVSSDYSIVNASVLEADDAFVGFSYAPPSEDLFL
# [7] = biological target: T3, Serine/threonine-protein kinase Sgk3 (Homo sapiens); conditions: at 1 µM
# [8] = biological target: 5'-AMP-activated protein kinase catalytic subunit alpha-1 (Homo sapiens) (UniProt Q13131); conditions: at 0.1 µM
# Sequence of 5'-AMP-activated protein kinase catalytic subunit alpha-1 (Homo sapiens) (Q13131 whole entry, looked up): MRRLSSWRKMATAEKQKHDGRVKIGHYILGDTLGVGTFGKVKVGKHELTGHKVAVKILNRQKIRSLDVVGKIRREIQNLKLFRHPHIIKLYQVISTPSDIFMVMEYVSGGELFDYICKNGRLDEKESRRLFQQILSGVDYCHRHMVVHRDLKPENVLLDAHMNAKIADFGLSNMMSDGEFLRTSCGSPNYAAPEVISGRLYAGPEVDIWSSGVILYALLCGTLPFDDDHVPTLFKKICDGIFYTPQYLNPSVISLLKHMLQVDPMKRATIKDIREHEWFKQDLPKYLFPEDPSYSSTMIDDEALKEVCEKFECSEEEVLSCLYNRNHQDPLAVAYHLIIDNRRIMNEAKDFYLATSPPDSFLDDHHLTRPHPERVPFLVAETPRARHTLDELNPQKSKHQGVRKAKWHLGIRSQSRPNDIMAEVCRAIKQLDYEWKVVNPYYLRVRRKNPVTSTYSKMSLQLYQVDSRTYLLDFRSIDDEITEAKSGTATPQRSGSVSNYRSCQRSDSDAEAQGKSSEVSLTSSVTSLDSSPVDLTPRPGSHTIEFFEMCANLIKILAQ
# [9] = biological target: 5'-AMP-activated protein kinase catalytic subunit alpha-1 (Homo sapiens) (UniProt Q13131); conditions: at 1 µM
# [10] = biological target: 5'-AMP-activated protein kinase catalytic subunit alpha-2 (Homo sapiens) (UniProt P54646); conditions: at 0.1 µM
# Sequence of 5'-AMP-activated protein kinase catalytic subunit alpha-2 (Homo sapiens) (P54646 whole entry, looked up): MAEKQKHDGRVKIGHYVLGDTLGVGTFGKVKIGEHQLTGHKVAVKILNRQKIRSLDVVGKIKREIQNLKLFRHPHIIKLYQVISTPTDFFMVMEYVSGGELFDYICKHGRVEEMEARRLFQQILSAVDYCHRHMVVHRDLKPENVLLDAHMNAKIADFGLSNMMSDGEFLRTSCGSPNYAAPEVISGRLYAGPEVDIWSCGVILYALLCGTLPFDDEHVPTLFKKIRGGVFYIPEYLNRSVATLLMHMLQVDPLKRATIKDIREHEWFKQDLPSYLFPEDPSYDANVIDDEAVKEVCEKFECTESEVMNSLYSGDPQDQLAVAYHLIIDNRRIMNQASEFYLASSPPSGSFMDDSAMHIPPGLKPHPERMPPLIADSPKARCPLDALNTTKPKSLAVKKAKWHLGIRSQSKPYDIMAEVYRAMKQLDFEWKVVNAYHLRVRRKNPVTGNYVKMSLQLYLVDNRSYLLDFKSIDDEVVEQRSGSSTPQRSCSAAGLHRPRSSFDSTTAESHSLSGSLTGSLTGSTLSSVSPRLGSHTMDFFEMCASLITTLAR
# [11] = biological target: 5'-AMP-activated protein kinase catalytic subunit alpha-2 (Homo sapiens) (UniProt P54646); conditions: at 1 µM
# [12] = biological target: T4, NUAK family SNF1-like kinase 1 (Homo sapiens) (UniProt O60285); conditions: at 0.1 µM
# T4 sequence (whole entry): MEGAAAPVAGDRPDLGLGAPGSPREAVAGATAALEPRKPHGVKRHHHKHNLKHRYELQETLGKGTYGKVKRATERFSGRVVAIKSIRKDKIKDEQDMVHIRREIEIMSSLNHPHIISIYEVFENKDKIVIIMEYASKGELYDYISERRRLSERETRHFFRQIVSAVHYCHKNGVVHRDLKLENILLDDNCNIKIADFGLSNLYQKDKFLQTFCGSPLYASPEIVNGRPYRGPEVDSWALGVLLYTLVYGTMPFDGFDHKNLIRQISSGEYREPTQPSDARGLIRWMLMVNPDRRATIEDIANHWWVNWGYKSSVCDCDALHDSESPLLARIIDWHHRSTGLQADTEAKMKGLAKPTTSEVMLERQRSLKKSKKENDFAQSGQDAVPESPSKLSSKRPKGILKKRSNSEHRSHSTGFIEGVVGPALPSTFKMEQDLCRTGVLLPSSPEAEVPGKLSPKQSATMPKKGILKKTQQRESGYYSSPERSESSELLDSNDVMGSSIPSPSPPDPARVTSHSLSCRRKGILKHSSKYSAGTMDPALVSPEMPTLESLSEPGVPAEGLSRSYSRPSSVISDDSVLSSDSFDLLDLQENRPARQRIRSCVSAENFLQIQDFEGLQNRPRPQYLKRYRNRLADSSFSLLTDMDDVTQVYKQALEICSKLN
# [13] = biological target: T4, NUAK family SNF1-like kinase 1 (Homo sapiens); conditions: at 1 µM
# [14] = biological target: T5, Serine/threonine-protein kinase BRSK1 (Homo sapiens) (UniProt Q8TDC3); conditions: at 0.1 µM
# T5 sequence (whole entry): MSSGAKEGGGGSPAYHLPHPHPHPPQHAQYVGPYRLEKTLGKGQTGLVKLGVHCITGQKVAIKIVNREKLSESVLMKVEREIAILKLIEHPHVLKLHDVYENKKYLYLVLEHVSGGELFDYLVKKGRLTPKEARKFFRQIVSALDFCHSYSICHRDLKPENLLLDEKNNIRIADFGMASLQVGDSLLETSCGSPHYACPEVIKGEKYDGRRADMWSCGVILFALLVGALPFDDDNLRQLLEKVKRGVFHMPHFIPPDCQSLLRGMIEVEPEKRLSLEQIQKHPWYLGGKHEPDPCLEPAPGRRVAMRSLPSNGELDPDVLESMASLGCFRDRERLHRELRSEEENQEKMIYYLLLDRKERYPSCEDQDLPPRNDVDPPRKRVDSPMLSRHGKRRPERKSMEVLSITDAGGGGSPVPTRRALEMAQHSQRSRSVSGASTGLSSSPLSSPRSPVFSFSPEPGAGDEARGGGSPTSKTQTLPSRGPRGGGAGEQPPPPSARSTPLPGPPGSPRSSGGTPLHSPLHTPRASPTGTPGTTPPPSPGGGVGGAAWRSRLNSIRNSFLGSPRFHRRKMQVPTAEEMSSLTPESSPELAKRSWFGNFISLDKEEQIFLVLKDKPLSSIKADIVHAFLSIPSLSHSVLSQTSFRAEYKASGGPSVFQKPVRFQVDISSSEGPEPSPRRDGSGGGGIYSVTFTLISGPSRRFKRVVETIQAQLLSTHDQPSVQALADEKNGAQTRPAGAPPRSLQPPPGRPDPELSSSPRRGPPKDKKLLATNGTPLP
# [15] = biological target: T5, Serine/threonine-protein kinase BRSK1 (Homo sapiens); conditions: at 1 µM
# [16] = biological target: T6, Serine/threonine-protein kinase BRSK2 (Homo sapiens) (UniProt Q8IWQ3); conditions: at 0.1 µM
# T6 sequence (whole entry): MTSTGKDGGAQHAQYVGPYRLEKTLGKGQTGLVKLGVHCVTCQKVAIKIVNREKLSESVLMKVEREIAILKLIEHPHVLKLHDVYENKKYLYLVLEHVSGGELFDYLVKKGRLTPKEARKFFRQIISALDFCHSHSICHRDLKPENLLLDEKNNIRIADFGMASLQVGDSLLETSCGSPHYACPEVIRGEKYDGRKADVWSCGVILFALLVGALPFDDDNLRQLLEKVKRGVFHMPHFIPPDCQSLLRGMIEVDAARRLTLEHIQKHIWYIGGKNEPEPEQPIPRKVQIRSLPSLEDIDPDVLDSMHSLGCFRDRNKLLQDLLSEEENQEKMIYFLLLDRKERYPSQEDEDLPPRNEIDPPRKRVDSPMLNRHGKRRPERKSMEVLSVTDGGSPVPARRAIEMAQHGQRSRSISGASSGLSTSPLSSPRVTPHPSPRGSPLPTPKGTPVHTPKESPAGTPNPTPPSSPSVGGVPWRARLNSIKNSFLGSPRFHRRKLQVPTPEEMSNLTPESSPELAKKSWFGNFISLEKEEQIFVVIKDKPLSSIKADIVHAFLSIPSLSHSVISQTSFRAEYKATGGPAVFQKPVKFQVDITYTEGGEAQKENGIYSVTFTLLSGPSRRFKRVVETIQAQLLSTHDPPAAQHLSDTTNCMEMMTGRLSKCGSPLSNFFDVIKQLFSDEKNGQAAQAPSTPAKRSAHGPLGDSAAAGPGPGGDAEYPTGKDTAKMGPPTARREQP
# [17] = biological target: T6, Serine/threonine-protein kinase BRSK2 (Homo sapiens); conditions: at 1 µM
# [18] = biological target: Calcium/calmodulin-dependent protein kinase type 1D (Homo sapiens) (UniProt Q8IU85); conditions: at 0.1 µM
# Sequence of Calcium/calmodulin-dependent protein kinase type 1D (Homo sapiens) (Q8IU85 whole entry, looked up): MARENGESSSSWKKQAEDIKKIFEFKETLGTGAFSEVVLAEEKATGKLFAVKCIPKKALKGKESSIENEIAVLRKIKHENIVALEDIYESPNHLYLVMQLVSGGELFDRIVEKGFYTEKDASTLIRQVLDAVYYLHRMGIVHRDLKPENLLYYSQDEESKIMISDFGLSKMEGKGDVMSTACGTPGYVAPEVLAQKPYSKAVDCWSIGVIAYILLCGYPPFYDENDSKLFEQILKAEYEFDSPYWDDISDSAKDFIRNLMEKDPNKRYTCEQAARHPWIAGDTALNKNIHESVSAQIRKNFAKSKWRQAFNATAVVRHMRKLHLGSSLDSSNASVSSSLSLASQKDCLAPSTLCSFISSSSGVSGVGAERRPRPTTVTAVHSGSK
# [19] = biological target: Calcium/calmodulin-dependent protein kinase type 1D (Homo sapiens) (UniProt Q8IU85); conditions: at 1 µM
# [20] = biological target: Calcium/calmodulin-dependent protein kinase type II subunit alpha (Homo sapiens) (UniProt Q9UQM7); conditions: at 0.1 µM;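 also: reported values are averages (mean inhibition of CAMK2A)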
# Sequence of Calcium/calmodulin-dependent protein kinase type II subunit alpha (Homo sapiens) (Q9UQM7 whole entry): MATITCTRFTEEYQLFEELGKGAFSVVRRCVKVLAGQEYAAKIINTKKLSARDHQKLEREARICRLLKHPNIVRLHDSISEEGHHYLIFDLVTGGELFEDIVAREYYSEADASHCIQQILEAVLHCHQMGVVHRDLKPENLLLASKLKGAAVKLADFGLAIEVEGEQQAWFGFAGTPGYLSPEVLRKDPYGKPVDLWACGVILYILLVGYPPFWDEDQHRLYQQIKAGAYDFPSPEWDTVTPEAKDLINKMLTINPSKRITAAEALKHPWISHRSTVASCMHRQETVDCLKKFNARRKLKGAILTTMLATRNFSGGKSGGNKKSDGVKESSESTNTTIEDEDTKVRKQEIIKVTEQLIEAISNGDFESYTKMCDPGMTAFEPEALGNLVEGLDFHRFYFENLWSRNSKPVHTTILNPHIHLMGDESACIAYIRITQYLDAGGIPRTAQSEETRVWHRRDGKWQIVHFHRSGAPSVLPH
# Sequence of Ribosomal protein S6 kinase alpha-6 (Homo sapiens) (Q9UK32 whole entry): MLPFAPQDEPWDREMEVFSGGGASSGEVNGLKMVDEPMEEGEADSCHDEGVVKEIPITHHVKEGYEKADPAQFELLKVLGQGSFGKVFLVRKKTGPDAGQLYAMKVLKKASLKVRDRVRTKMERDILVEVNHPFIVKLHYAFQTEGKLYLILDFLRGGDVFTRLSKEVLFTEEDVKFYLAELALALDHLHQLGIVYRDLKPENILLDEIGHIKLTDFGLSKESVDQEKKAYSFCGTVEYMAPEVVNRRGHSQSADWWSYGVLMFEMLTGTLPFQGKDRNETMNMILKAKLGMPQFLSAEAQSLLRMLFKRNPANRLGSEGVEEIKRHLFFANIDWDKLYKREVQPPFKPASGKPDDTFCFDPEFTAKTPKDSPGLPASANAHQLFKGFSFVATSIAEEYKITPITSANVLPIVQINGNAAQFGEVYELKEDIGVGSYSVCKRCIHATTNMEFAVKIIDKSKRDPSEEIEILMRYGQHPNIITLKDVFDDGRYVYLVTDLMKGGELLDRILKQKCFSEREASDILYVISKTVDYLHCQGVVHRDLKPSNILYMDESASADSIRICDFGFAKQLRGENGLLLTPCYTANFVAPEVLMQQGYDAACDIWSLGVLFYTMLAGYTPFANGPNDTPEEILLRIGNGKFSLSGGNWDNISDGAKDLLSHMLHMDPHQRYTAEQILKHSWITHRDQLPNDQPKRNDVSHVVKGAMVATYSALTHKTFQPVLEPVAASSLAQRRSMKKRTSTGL
SMILES,inhibition [1] [%],inhibition [2] [%],inhibition [3] [%],inhibition [4] [%],inhibition [5] [%],inhibition [6] [%],inhibition [7] [%],inhibition [8] [%],inhibition [9] [%],inhibition [10] [%],inhibition [11] [%],inhibition [12] [%],inhibition [13] [%],inhibition [14] [%],inhibition [15] [%],inhibition [16] [%],inhibition [17] [%],inhibition [18] [%],inhibition [19] [%],inhibition [20] [%]
NC(=O)c1cc(-c2ccncc2)cc(-c2ccccc2)c1N,2.63,4.37,2.48,4.36,3.52,2.61,5.81,3.6,2.86,4.45,4.03,0.7,1.68,2.46,4.23,1.64,2.72,0.15,1.27,2.51
COc1cccc(-n2cnc3c(N/N=C/c4ccncc4)ncnc32)c1,1.9,1.3,4.05,1.67,2.41,3.19,3.83,1.05,3.79,-1.1,1.47,2.39,22.3,-0.01,4.34,-0.23,6.3,0.54,-0.39,0.58
COc1cccc(/C=N/Nc2ncnc3c2cnn3-c2cccc(OC)c2)c1,1.54,1.88,1.38,1.32,2.15,2.71,2.43,1.52,2.74,5.39,2.83,1.95,3.7,0.47,-0.97,1.04,2.41,-0.14,0.89,0.99
Fc1ccc(-c2ncn(C3CCNCC3)c2-c2ccnc(Oc3ccc4c(c3)OCO4)n2)cc1,3.03,3.72,3.6,2.63,3.07,6.26,4.11,2.72,3.99,3.86,4.45,1.79,3.25,0.76,6.01,3.69,5.73,-0.69,0.53,6.35
C#Cc1cccc(Nc2ncnc3ccc(OCCCCNCCS(C)(=O)=O)cc23)c1,3.55,3.74,5.99,3.88,4.33,3.82,4.46,4.2,6.4,4.13,4.43,4.55,12.9,1.77,7.62,3.96,10,-0.65,0.48,3.18
CNC(=O)c1cncc(/C=C/c2c(C)cccc2C)c1,0.69,0.67,2.02,5.07,-3.14,-1.1,0.16,-0.07,0.48,-4.03,0.33,2.16,2.93,1.29,5.17,0.83,5.16,1.13,0.73,2.12
